Measured values reported in PubChem BioAssay (NCI).
This is part of a sample that, as a whole, favours compounds with a hit. Of some 83,000 tested, about 20% had one in any assay.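 Results are percent growth after 48 hours of single-concentration exposure. 100 means growth as in untreated cells, lower positive values show inhibition; negative values down to -100 show cell death.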 Active and inactive are the calls of the source. How the source made its calls: active means growth percent below 10; inactive means the rest.

How the values were obtained:
Experiment in all cases: NCI-60 one-dose screen, 48 h (100 = growth as untreated, 0 = no growth, -100 = all killed)
Details in all cases: 10 µM unless noted
[1] = test system: DU-145 prostate
[2] = test system: K-562 leukemia
[3] = test system: MALME-3M melanoma
[4] = test system: MDA-MB-231 breast
[5] = test system: RXF 393 renal
[6] = test system: SF-268 CNS
[7] = test system: SF-295 CNS
[8] = test system: SF-539 CNS
[9] = test system: UACC-257 melanoma
[10] = test system: HCT-15 colon
[11] = test system: HT29 colon
[12] = test system: SNB-75 CNS
[13] = test system: SNB-19 CNS
[14] = test system: U251 CNS
[15] = test system: PC-3 prostate
[16] = test system: SK-MEL-5 melanoma
[17] = test system: UACC-62 melanoma
[18] = test system: LOX IMVI melanoma
[19] = test system: SK-MEL-28 melanoma
[20] = test system: M14 melanoma

Measured: growth

O=C(/C=C/c1ccc[nH]1)c1ccc(-n2ccc(C(F)(F)F)n2)cc1
inactive: [1] 96.4% | [2] 68.1% | [3] 86% | [4] 22.7% | [5] 50% | [6] 34.2% | [7] 70.2% | [8] 14.3% | [9] 96.7% | [10] 86.6% | [11] 97.3% | [12] 51.6% | [13] 75.5% | [14] 20% | [16] 99.9% | [17] 90.3% | [18] 97.1% | [19] 103%
active: [15] 8.84%

CCSc1ccc2c(c1)N(CCCN1CCN(C)CC1)c1ccccc1S2
active: [2] -20.9% | [3] -61.6% | [9] -69.8% | [10] 2.48% | [11] -14.7% | [16] -98.7% | [17] -43% | [18] -82.5% | [19] -85.2%
inactive: [1] 56.3% | [4] 16.5% | [5] 18.6% | [6] 55.8% | [7] 35.4% | [8] 63.2% | [12] 28.3% | [13] 68.8% | [14] 36.2% | [15] 51.9%

[O-][n+]1ccccc1CCN(O)CCc1cccc[n+]1[O-]
inactive: [1] 111% | [2] 106% | [3] 99.5% | [4] 97.8% | [5] 113% | [6] 101% | [7] 103% | [8] 87% | [9] 106% | [10] 99.3% | [11] 98.5% | [12] 85.4% | [13] 102% | [14] 105% | [15] 91.8% | [16] 95.3% | [17] 99% | [18] 97.9% | [19] 116%

CN(C)C(=O)c1cc2cnc(Nc3ccc(-c4csc5c(=O)cc(N6CCOCC6)oc45)cc3)nc2n1C1CCCC1
active: [1] -97.1% | [2] 2.96% | [3] -67.9% | [4] -7.21% | [5] -85.8% | [6] -2.94% | [7] -36.9% | [8] -70.2% | [9] -81.5% | [11] -48.6% | [12] -65% | [13] 1.45% | [14] -7.84% | [15] -42% | [16] -98% | [17] -69.6% | [18] -39.3% | [19] -55.9%

CN1CCCC1=Nc1ccccc1
inactive: [1] 116% | [2] 100% | [3] 104% | [4] 109% | [5] 103% | [6] 124% | [7] 96.7% | [8] 113% | [9] 101% | [10] 111% | [11] 98.1% | [12] 80% | [13] 107% | [14] 94.7% | [15] 96.9% | [17] 91.4% | [18] 96.6%

COc1ccc(/C(=C\c2ccccc2)C(=O)O)cc1OC
inactive: [1] 108% | [2] 134% | [3] 95.9% | [4] 89.1% | [5] 104% | [6] 103% | [7] 101% | [8] 103% | [9] 99.2% | [10] 102% | [11] 103% | [12] 81.6% | [13] 95.7% | [14] 99.6% | [15] 96.9% | [16] 93% | [18] 95.3% | [19] 106%

CCCCCCNC(=O)Oc1ccc(/C(=C(/CC)Cc2ccccc2)c2ccc(OCCN(CC)CC)cc2)cc1
active: [2] -11.6% | [10] 5.48% | [11] -24.3%
inactive: [1] 80.8% | [3] 17.4% | [4] 67.5% | [5] 60.2% | [6] 76.5% | [7] 102% | [8] 86.1% | [9] 86% | [12] 78.8% | [13] 69.2% | [14] 43.2% | [15] 51.6% | [16] 51.2% | [18] 80.1%

COc1ccc(Cn2nc(-c3ccccc3)c3c2CCc2cnoc2-3)cc1
inactive: [1] 96.9% | [2] 36.3% | [3] 109% | [4] 55.6% | [6] 81% | [7] 59.5% | [8] 85.4% | [9] 90.9% | [20] 89.2% | [10] 67.6% | [11] 84% | [12] 65.5% | [13] 82.2% | [14] 78% | [15] 52.9% | [16] 74.5% | [17] 51.5% | [18] 72.8%

Clc1ccc(N2N=C(c3cccc(Nc4ccncc4)c3)CC2c2ccccc2)cc1 (centres undefined)
inactive: [1] 100% | [2] 46% | [3] 93.5% | [4] 93.2% | [6] 78.1% | [7] 102% | [8] 86% | [9] 101% | [10] 103% | [11] 80.7% | [12] 65% | [13] 95.6% | [14] 90.4% | [15] 84.9% | [16] 94% | [17] 96.9% | [18] 86.8% | [19] 90.4%
active: [20] -55.4%

COc1cc(OC)c(/C=C/C(=O)c2ccc(Nc3ncnc4ccccc34)cc2)c(OC)c1
inactive: [13] 12.9% | [15] 12%
active: [1] -26.5% | [2] 4.41% | [3] -39.8% | [4] -19.9% | [6] -71.9% | [7] -47.7% | [8] -56.6% | [9] -12% | [20] -15.5% | [10] 9.75% | [11] -62.4% | [12] -38.9% | [14] -9.02% | [16] -42.4% | [17] -50% | [18] 3.48% | [19] -26.4%

C#CCNC(=O)[C@H](Cc1ccccc1)NC(=O)[C@]12CC[C@@H](C(=C)C)[C@@H]1[C@H]1CC[C@@H]3[C@@]4(C)Cc5c([nH]c6ccccc56)C(C)(C)[C@@H]4CC[C@@]3(C)[C@]1(C)CC2
inactive: [1] 101% | [2] 83.9% | [3] 113% | [4] 97.7% | [5] 93.9% | [6] 92.6% | [7] 96.6% | [8] 102% | [9] 96.7% | [10] 101% | [11] 88.8% | [12] 92.9% | [13] 90.9% | [14] 91.8% | [15] 77.8% | [16] 102% | [17] 93.2% | [18] 97.4% | [19] 102%

Nc1c(C(=O)Nc2ccc(Cl)cc2)cc(-c2nc3ccccc3s2)c(=O)n1NS(=O)(=O)c1ccc(Cl)cc1
inactive: [1] 107% | [2] 95.7% | [3] 107% | [4] 94.1% | [5] 104% | [6] 96.7% | [7] 98.4% | [8] 102% | [9] 104% | [10] 96.7% | [11] 104% | [12] 84.1% | [13] 99.8% | [14] 104% | [15] 104% | [17] 89.8% | [18] 99.3% | [19] 109%

CCCCCCCCOC(=O)c1ccc(O)c(OC)c1
inactive: [1] 104% | [2] 116% | [3] 99.7% | [4] 85% | [5] 100% | [6] 83.8% | [7] 98.7% | [8] 92.6% | [9] 86.6% | [10] 105% | [11] 97.7% | [12] 78.8% | [13] 93.2% | [15] 78% | [17] 92% | [18] 59.3% | [19] 105%

CC(=O)CCSc1ccc(OC(C)=O)cc1
inactive: [1] 108% | [2] 96.1% | [3] 115% | [4] 91.7% | [5] 109% | [6] 96.4% | [7] 105% | [8] 97.3% | [9] 88.1% | [10] 101% | [11] 90.1% | [12] 86.8% | [13] 97.8% | [14] 95.3% | [15] 83.8% | [16] 96.1% | [17] 93.1% | [18] 98.1% | [19] 107%

Cc1cn(-c2cc(C(=O)Nc3cccc(C#Cc4cccc5[nH]nc(N)c45)c3)cc(C(F)(F)F)c2)cn1
active: [2] 5.16% | [3] -12% | [5] 1.89%
inactive: [1] 72.5% | [4] 29.8% | [6] 58.6% | [7] 67.2% | [8] 25.3% | [9] 18.1% | [10] 57.4% | [11] 18.5% | [12] 65.8% | [13] 76.2% | [14] 54.9% | [15] 75.3% | [16] 24.2% | [18] 11%

COc1ccc(-c2c(-c3ccccc3)noc2N)cc1OC
inactive: [1] 104% | [2] 95% | [3] 102% | [4] 120% | [6] 107% | [7] 103% | [8] 115% | [9] 88.3% | [20] 98.4% | [10] 100% | [11] 101% | [12] 101% | [13] 109% | [14] 98% | [15] 98.8% | [16] 97.3% | [17] 95% | [18] 105%

O=C(OC(OC(=O)c1cc(Cl)cc(Cl)c1)c1cccc2ccccc12)c1ccccc1 (centres undefined)
inactive: [1] 103% | [2] 92.1% | [3] 91% | [4] 95.5% | [5] 110% | [6] 94.8% | [7] 107% | [8] 103% | [9] 96.1% | [10] 106% | [11] 86.7% | [12] 99.3% | [13] 100% | [15] 91.2% | [16] 102% | [17] 86.4% | [18] 92.3% | [19] 111%
